Data on 14 molecules can be found in PubChem BioAssay (NCI).

Structures are written as SMILES. This is part of a sample that, as a whole, favours compounds with a hit. Of some 83,000 tested, about 20% had one in any assay.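 Each cell line was grown in a 96-well plate and treated with one concentration of compound for 48 hours. Values below 10 were considered active.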 Unmarked numbers belong to inactive results. Calls of active or inactive are those of the source.

Some test systems named below: T-47D breast; BT-549 breast; MDA-MB-435 melanoma; SW-620 colon; MCF7 breast; HCT-116 colon; HCC-2998 colon; KM12 colon.
Test in all cases: NCI-60 one-dose screen, 48 h (100 = growth as untreated, 0 = no growth, -100 = all killed)
Common to all, as to settings: 10 µM unless noted

As for `Cc1[nH]c(C(=O)Nc2cccc(OC3CCNCC3)c2)c(Cl)c1Cl`, the growth in the assay on T-47D breast was 87.9%; in the assay on BT-549 breast it was 84.6%; in the assay with MDA-MB-435 melanoma it was 43%; in the assay with SW-620 colon, 0.537% (active); with MCF7 breast, 47.4%; with HCT-116 colon, 46.2%. In addition, the growth in the assay with HCC-2998 colon was 2.97% (active); in the assay on KM12 colon, 57%.
`CCOC(=O)C(=Cc1cccc(C#N)c1)C(=O)OCC`: the growth with T-47D breast is 38.8%; in the assay with BT-549 breast, 71.2%; in the assay with MDA-MB-435 melanoma, 55.4%; in the assay with SW-620 colon, 27.9%; in the assay with MCF7 breast it was 24.3%; with HCT-116 colon, 20.9%. The growth is 110% in the assay on HCC-2998 colon and 54.8% with KM12 colon.
`O=C(Cn1cc(CN2C(=O)c3ccccc3S2(=O)=O)nn1)Nc1cccc(Cl)c1`: the growth in the assay with T-47D breast was 97%; in the assay with BT-549 breast, 133%; in the assay with MDA-MB-435 melanoma, 100%; with SW-620 colon it was 102%; in the assay on MCF7 breast it was 92.5%; with HCT-116 colon, 98.8%. The results for the growth with HCC-2998 colon and with KM12 colon were 93.5% and 104%, respectively.
Regarding `O=C(/C=C/c1cccc(Cl)c1)c1cccc(OCCCCOc2cccc(C(=O)/C=C/c3cccc(Cl)c3)c2)c1`, the growth in the assay on T-47D breast is 75.8%; in the assay with BT-549 breast, 92.6%; in the assay on MDA-MB-435 melanoma it was 70.9%; with SW-620 colon, 75.1%; in the assay with MCF7 breast it was 12.6%; with HCT-116 colon it was -13.7% (active). Also, the growth with HCC-2998 colon is 85.5%; in the assay with KM12 colon, 70.5%.
Regarding `NC(=O)OCCn1cc(-c2nc(-c3c[nH]c4ncccc34)cs2)c2ccccc21`, the growth in the assay on T-47D breast was 44.7%; with BT-549 breast, 32.8%; in the assay with MDA-MB-435 melanoma, -33.4% (active); in the assay on SW-620 colon, 8.68% (active); in the assay on MCF7 breast, 18.3%; in the assay on HCT-116 colon, 30.8%. For the same molecule, the growth in the assay with HCC-2998 colon is 71.7%; in the assay on KM12 colon, 23%.
`CCN(CC)c1ccc(/C=N/NC(=O)c2ccc(Nc3ccnc(C(F)(F)F)c3)cc2)c(O)c1`: the growth with T-47D breast is -2.74% (active); with BT-549 breast it was -2.72% (active); in the assay with MDA-MB-435 melanoma it was 17.5%; in the assay with SW-620 colon it was 41.5%; in the assay with MCF7 breast, 13.9%; in the assay with HCT-116 colon it was 23.6%. Besides, the growth in the assay with HCC-2998 colon is 38.3%; in the assay with KM12 colon it was 24.6%.
`CCOC(=O)c1c(C)c2c(n1C)CSc1cc(S(=O)(=O)c3ccccc3)c(=O)[nH]c1-2`: the growth was 12.3% [100 µM] in the assay on T-47D breast; 3.95% [100 µM] (active) in the assay on BT-549 breast; 19.3% [100 µM] in the assay with MDA-MB-435 melanoma; 35.9% [100 µM] with SW-620 colon; 13.8% [100 µM] in the assay on MCF7 breast; 11% [100 µM] in the assay with HCT-116 colon. In addition, the growth is 20.3% [100 µM] with HCC-2998 colon and 16.5% [100 µM] in the assay on KM12 colon.
On to `CCCCNC1=C(OCC)C(=O)c2ccccc2C1=O`, for which the growth with T-47D breast is 89.6%; in the assay with BT-549 breast, 76.5%; with MDA-MB-435 melanoma it was 96.8%; in the assay with SW-620 colon it was 104%; in the assay on MCF7 breast, 76.3%; in the assay on HCT-116 colon, 80.3%. Moreover, the growth in the assay on HCC-2998 colon was 95.1%; in the assay on KM12 colon, 93.7%.
As to `O=C(O)CCCc1cnc2c3sccc3nc(SCc3c(Cl)cccc3Cl)n12`, the growth in the assay with T-47D breast is 24.9%; with BT-549 breast it was 44.8%; in the assay on MDA-MB-435 melanoma, 6.44% (active); in the assay on SW-620 colon, 27.3%; with MCF7 breast, 26.5%; in the assay with HCT-116 colon, 21.7%. The figures for the growth in the assay on HCC-2998 colon and with KM12 colon were 81.1% and 21.7%, respectively.
With `COc1cc2cc(Oc3ccc(NC(=O)Nc4ccccc4)cc3)c(C)nc2cc1OCCN1CCCCC1`, the growth in the assay on T-47D breast was 88%; with BT-549 breast, 86.8%; in the assay on MDA-MB-435 melanoma, 61.8%; in the assay with SW-620 colon it was 70.3%; in the assay on MCF7 breast, 31.9%; with HCT-116 colon it was 11.1%. For the same molecule, the growth was 73% in the assay on HCC-2998 colon and 42.4% in the assay on KM12 colon.
In the case of `N=C(N)SCc1cccc2c(CSC(=N)N)cccc12`, the growth in the assay with T-47D breast is 96.2%; in the assay with BT-549 breast it was 107%; in the assay on MDA-MB-435 melanoma, 107%; in the assay on SW-620 colon, 103%; with MCF7 breast it was 98.2%; with HCT-116 colon it was 101%. Besides, the growth in the assay on HCC-2998 colon is 104%; in the assay on KM12 colon, 94.5%.
As for `CCCCN1C(=O)/C(=c2\sc3n(c2=O)NC2C(N=3)N(CC)C(=O)N2CC)c2ccccc21` (configuration not stated), the growth in the assay on T-47D breast was 18.7%; in the assay with BT-549 breast it was 73.4%; in the assay with MDA-MB-435 melanoma it was -41.6% (active); in the assay on SW-620 colon, 36.2%; in the assay with MCF7 breast it was 25%; with HCT-116 colon it was 13.1%. Also, the growth in the assay with HCC-2998 colon is 64.1%; with KM12 colon, 20.3%.
Take `O[C@@H](c1cc(C(F)(F)F)nc2c(C(F)(F)F)cccc12)[C@H]1CCCCN1`: the growth was 43.1% in the assay on T-47D breast; 66.1% in the assay on BT-549 breast; 73.1% in the assay on MDA-MB-435 melanoma; 73.7% in the assay with SW-620 colon; 36.3% in the assay with MCF7 breast; 36.1% in the assay with HCT-116 colon. In addition, the results for the growth in the assay on HCC-2998 colon and in the assay on KM12 colon were 80.5% and 50.1%, respectively.
With `CC(C)c1ccc(NC(=O)Nc2ccc(NC(=O)c3ccccc3N)cc2)cc1`, the growth in the assay with T-47D breast is 38.2%; in the assay with BT-549 breast it was 77%; in the assay on MDA-MB-435 melanoma, 46.5%; in the assay on SW-620 colon it was 54.1%; in the assay with MCF7 breast, 31.6%; in the assay with HCT-116 colon, 51.8%. Further, the growth in the assay with HCC-2998 colon was 23.5%; in the assay with KM12 colon, 29.8%.
